# According to PubChem BioAssay:
# “And” between values parts separate entries of the source, which are not always exact repeats. Equal values may be shown once. Records with an inconclusive call do not appear. The source made the active and inactive calls. Unless noted, the limit is not given here; nearly all actives have AC50 up to about 26 µM.
# How the values were obtained:
# [1] = liver-stage malaria parasite growth inhibition, primary screen, cell-based, HepG2, luciferase luminescence, HepG2 viability (AID 624349; in the data active = parasite load remaining mostly below about 12%, no sharp cut-off; inactive = mostly above about 10%;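 also: 100% = mean of DMSO negative control wells on the same plate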); settings: P. berghei liver stage in HepG2, luciferase luminescence, concentration not given here; parasite load remaining: stronger effect = lower value; viability: measured here: HepG2 viability without parasites
# [2] = Cy5 fluorescence interference with SSB-bound oligo, artefact control for HCV NS3 helicase inhibitor project, biochemical, NIH Clinical Collection, E. coli SSB (AID 743268; call rule not given here)
# [3] = system: Hepatitis C virus NS3 helicase; assay: HCV NS3 helicase inhibitors, primary screen, biochemical, fluorescence polarization, NIH Clinical Collection (AID 743270; call rule not given here); settings: NS3 helicase binding to Cy5-dT15 DNA, stronger effect = higher value, concentration not given here
# [4] = target: Single-stranded DNA-binding protein (Escherichia coli (strain K12)) (UniProt P0AGE0); assay: E. coli SSB displacement from DNA, counter-screen for HCV NS3 helicase inhibitor project, biochemical, fluorescence polarization, NIH Clinical Collection (AID 743271; in the data active = inhibition above about 28%); settings: stronger effect = higher value, concentration not given here
# [5] = fluorescence interference in NS3h assay format, artefact control for HCV NS3 helicase inhibitor project, biochemical, NIH Clinical Collection (AID 743272; call rule not given here;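 also: HCV NS3 helicase with a Cy5 labelled single stranded DNA probe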); settings: fluorescence interference counterscreen, stronger effect = lower value
# [6] = growth inhibition of DIPG glioma cells, dose response, cell-based, SU-DIPG-XVII, MIPE5.0, CellTiter-Glo, qHTS (AID 1347060); settings: SU-DIPG-XVII viability, CellTiter-Glo ATP luminescence;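 as to AC50: cells exposed to compound for 48 hours before viability readout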
# [7] = growth inhibition of DIPG glioma cells, dose response, cell-based, SU-DIPG-IV, MIPE4.0, CellTiter-Glo, qHTS (AID 1347063; cut-off not given, nearly all actives have AC50 up to about 30 µM;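 also: compound exposure lasted 48 hours before the viability readout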); settings: SU-DIPG-IV viability, CellTiter-Glo ATP luminescence
# [8] = growth inhibition of DIPG glioma cells, dose response, cell-based, SU-DIPG-XIII, MIPE5.0, CellTiter-Glo, qHTS (AID 1347064; cut-off not given, nearly all actives have AC50 up to about 23 µM;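 as to AC50: cells exposed to compound for 48 hours before the viability read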); settings: SU-DIPG-XIII viability, CellTiter-Glo ATP luminescence
# [9] = viability loss in pontine glioma line – cell-based, SU-DIPG-XXV, MIPE5.0, CellTiter-Glo, qHTS, dose response (AID 1347065); settings: CellTiter-Glo ATP luminescence;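 also: cells exposed to compound for 48 hours before ATP readout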
# [10] = SU-DIPG-VI glioma cell viability, MIPE4.0 library, CellTiter-Glo luminescence, qHTS (AID 1347066; cut-off not given, nearly all actives have AC50 up to about 30 µM;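 also: cells exposed to compound for 48 hours before readout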); settings: CellTiter-Glo ATP luminescence
# [11] = JHH-DIPG-1 glioma cell viability, MIPE5.0 library, CellTiter-Glo luminescence, qHTS (AID 1347067); settings: JHH-DIPG-1 glioma viability, CellTiter-Glo ATP luminescence;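 also: cells exposed to compound for 48 hours before readout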
# [12] = SU-DIPG-XXV glioma cell viability, MIPE5.0 library, qHTS (AID 1347068; cut-off not given, nearly all actives have IC50 up to about 30 µM;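 as to IC50: cells exposed to compound for 48 hours before viability readout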)
# [13] = sensitizers of A549 cells to miR-34 induction, primary screen, imaging, A549 dox-inducible miR-34, nuclei and caspase counts (AID 1347080;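 active = compounds whose cell count with miR-34 switched on is under 0.7 times the count with it off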); settings: A549 miR-34 inducible, Hoechst nuclei count, 48 h
# [14] = survival rescue of mitochondrial mutant cells in low glucose, primary screen, MELAS cybrids, Rieske KO mouse fibroblasts, CellTiter-Glo (AID 1508586;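 active = mean z-score across replicates of 1.96 or higher in either the MELAS or the Rieske mutant cell line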;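 also: z relative to plate mean and SD of compound and empty wells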)
# [15] = viability rescue of complex I mutant cybrids, primary screen, cell-based, galactose medium, ATP luminescence (AID 1645843;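 active = z-score of at least 1.8 in each of two replicates, scored against plate mean and spread of sample wells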;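 also: positive z means more ATP and so rescue of galactose-driven cybrid death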); settings: complex I mutant cybrid cells, 72 h, stronger effect = higher value
# [16] = growth inhibition of DIPG glioma cells, dose response, cell-based, JHH-DIPG-1, MIPE4.0, CellTiter-Glo, qHTS (AID 1347062; cut-off not given, nearly all actives have AC50 up to about 27 µM;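 as to AC50: cells exposed to compound for two days before readout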); settings: JHH-DIPG-1 viability, CellTiter-Glo ATP luminescence
# [17] = modifiers of HSF1 nuclear foci, imaging, Selleck Cancer Library (AID 1347162; in the data active = plate-normalised HSF1 focus index below about 0.46); settings: human cells, at 10 µM; SSMD: measured here: HSF1 foci SSMD mean; cell count: measured here: cell number; plate-normalised HSF1 focus index: stronger effect = lower value
# [18] = target: NAD(+) hydrolase SARM1 (Homo sapiens) (UniProt Q6SZW1); assay: SARM1 TIR NADase inhibitors, cell lysate, NAD-Glo luminescence (AID 1508614;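 active = compound whose remaining NAD level is above about 45 nM, limit read from the data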;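 also: higher remaining NAD means stronger inhibition of SARM1 NADase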); settings: SAM-TIR HEK293T lysate NADase, at 1 µM, stronger effect = higher value
# Sequence of NAD(+) hydrolase SARM1 (Homo sapiens) (Q6SZW1 whole entry, looked up): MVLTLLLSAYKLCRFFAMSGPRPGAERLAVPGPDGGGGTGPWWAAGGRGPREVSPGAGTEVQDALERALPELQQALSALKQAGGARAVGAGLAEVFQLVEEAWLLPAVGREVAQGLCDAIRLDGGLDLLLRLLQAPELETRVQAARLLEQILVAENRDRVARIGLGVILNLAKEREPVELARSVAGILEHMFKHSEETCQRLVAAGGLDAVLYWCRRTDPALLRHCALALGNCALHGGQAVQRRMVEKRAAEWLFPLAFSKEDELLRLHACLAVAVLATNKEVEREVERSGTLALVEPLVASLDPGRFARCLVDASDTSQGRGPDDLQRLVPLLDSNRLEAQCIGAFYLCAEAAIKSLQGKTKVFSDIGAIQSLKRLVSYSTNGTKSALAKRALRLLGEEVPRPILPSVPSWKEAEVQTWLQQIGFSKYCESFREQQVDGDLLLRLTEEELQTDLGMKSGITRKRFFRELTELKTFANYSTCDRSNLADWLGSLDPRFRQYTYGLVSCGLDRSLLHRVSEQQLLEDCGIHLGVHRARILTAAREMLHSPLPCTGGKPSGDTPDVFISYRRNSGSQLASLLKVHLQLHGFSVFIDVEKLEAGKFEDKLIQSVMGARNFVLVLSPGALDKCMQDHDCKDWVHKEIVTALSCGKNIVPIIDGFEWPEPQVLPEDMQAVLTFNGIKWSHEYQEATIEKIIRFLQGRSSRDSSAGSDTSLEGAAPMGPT
# [19] = growth inhibition of DIPG glioma cells, dose response, cell-based, SU-DIPG-XIII, MIPE4.0, CellTiter-Glo, qHTS (AID 1347061; cut-off not given, nearly all actives have AC50 up to about 37 µM;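 also: cells exposed to compound for 48 hours before readout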); settings: SU-DIPG-XIII viability, CellTiter-Glo ATP luminescence
# [20] = measured here: relative caspase fold change +Dox/-Dox
# [21] = measured here: total cells with miR-34 induction, stronger effect = lower value
# [22] = measured here: total cells without miR-34 induction
# [23] = MELAS cybrid survival, CellTiter-Glo 48 h, stronger effect = higher value
# [24] = Rieske KO mouse fibroblast survival, CellTiter-Glo 72 h
# [25] = stronger effect = lower value, cell number ratio, induced over uninduced
smiles,measurement,setting,value
C[C@]12Cc3cn[nH]c3C[C@@H]1CC[C@@H]1[C@@H]2CC[C@@]2(C)[C@H]1CC[C@]2(C)O,parasite load remaining,[1],50.6% (inactive) and 13.2% (inactive)
same,viability,[1],69.5% and 91.5%
same,fluorescence ratio,[2],0.94 (inactive)
same,inhibition,[3],-1.97% (inactive)
same,inhibition,[4],-2.76% (inactive)
same,fluorescence ratio,[5],0.96 (inactive)
same,outcome,[6],inactive
same,outcome,[7],inactive
same,outcome,[8],inactive
same,outcome,[9],inactive
same,outcome,[10],inactive
same,outcome,[11],inactive
same,outcome,[12],inactive
same,fold change,[13]; stronger effect = lower value,0.887 (inactive)
same,fold change,[13]; [20],2.02
same,cell count,[13]; [21],8690
same,cell count,[13]; [22],9800
same,z-score,[14]; [23],0.697 (inactive) and -0.417 (inactive)
same,z-score,[14]; [24],-0.0861 and -1.23
same,z-score,[15],-0.265 (inactive)
Cc1[nH]ncc1-c1cc2nc([C@@H]3CC4CCN3CC4)[nH]c(=O)c2s1,AC50,[6],18.6 µM (active)
same,AC50,[9],16.6 µM (active)
same,AC50,[11],14.8 µM (active)
same,IC50,[12],23.5 µM (active)
C[C@@H]1CC[C@@]2(OC1)O[C@H]1C[C@H]3[C@@H]4CC=C5C[C@@H](O[C@@H]6O[C@H](CO)[C@@H](O[C@@H]7O[C@@H](C)[C@H](O)[C@@H](O)[C@H]7O)[C@H](O)[C@H]6O[C@@H]6O[C@@H](C)[C@H](O)[C@@H](O)[C@H]6O)CC[C@]5(C)[C@H]4CC[C@]3(C)[C@H]1[C@@H]2C,AC50,[6],0.661 µM (active)
same,AC50,[16],2.35 µM (active)
same,AC50,[7],0.833 µM (active)
same,AC50,[8],0.148 µM (active)
same,AC50,[9],0.468 µM (active)
same,AC50,[10],5.26 µM (active)
same,AC50,[11],0.742 µM (active)
same,IC50,[12],3.72 µM (active)
O=C(NCCCNc1nc(Nc2ccc(N3CCOCC3)cc2)ncc1C1CC1)C1CCC1,AC50,[6],20.9 µM (active)
same,AC50,[9],16.6 µM (active)
same,AC50,[11],14.8 µM (active)
C/C1=C/C[C@@H](/C(C)=C/c2csc(C)n2)OC(=O)C[C@H](O)C(C)(C)C(=O)[C@H](C)[C@@H](O)[C@@H](C)CCC1,AC50,[6],0.00296 µM (active)
same,AC50,[9],0.00417 µM (active)
CC1(C)CC[C@]2(NC(=O)C(C)(F)F)CC[C@]3(C)[C@H](C(=O)C=C4[C@@]5(C)C=C(C#N)C(=O)C(C)(C)[C@@H]5CC[C@]43C)[C@@H]2C1,AC50,[6],7.42 µM (active)
same,AC50,[8],10.5 µM (active)
same,AC50,[9],9.34 µM (active)
same,AC50,[11],7.42 µM (active)
same,IC50,[12],11.8 µM (active)
CC(=O)Nc1ccc(OC[C@](C)(O)C(=O)Nc2ccc([N+](=O)[O-])c(C(F)(F)F)c2)cc1,outcome,[6],inactive
same,outcome,[16],inactive
same,outcome,[8],inactive
same,outcome,[9],inactive
same,outcome,[10],inactive
same,outcome,[11],inactive
same,outcome,[12],inactive
same,fold change,[13]; stronger effect = lower value,0.963 (inactive)
same,fold change,[13]; [20],0.857
same,cell count,[13]; [21],7800
same,cell count,[13]; [22],8100
same,SSMD,[17],0.174
same,cell count,[17],7020
same,plate-normalised HSF1 focus index,[17],1.01 (inactive)
same,z-score,[14]; [23],-0.592 (inactive)
same,z-score,[14]; [24],0.733
NC(=O)[C@@H](CC1CC1)[C@@H](CCC(F)(F)F)C(=O)N[C@H]1N=C(c2ccccc2)c2cccc(F)c2NC1=O,outcome,[6],inactive
same,outcome,[8],inactive
same,outcome,[9],inactive
same,outcome,[12],inactive
COc1cc(C(=O)N2CC[C@@H](O)[C@@H](N)C2)cc2nc(-c3cc4ccccc4n3CC3CC3)n(C)c12,AC50,[6],23.5 µM (active)
same,AC50,[8],23.5 µM (active)
same,AC50,[9],29.5 µM (active)
same,AC50,[11],23.5 µM (active)
Cn1c(/C=C/CO)c(CO)c2c1C(=O)C=C(N1CC1)C2=O,outcome,[6],inactive
same,outcome,[9],inactive
same,outcome,[12],inactive
CN[C@@H]1C[C@H]2O[C@@](C)([C@@H]1OC)n1c3ccccc3c3c4c(c5c6ccccc6n2c5c31)C(=O)NC4,AC50,[6],0.118 µM (active)
same,AC50,[8],0.263 µM (active)
same,AC50,[9],0.209 µM (active)
same,AC50,[11],0.209 µM (active)
same,IC50,[12],0.833 µM (active)
same,fold change,[13]; [25],1.19 (inactive)
same,fold change,[13]; [20],0.478
same,cell count,[13]; [21],874
same,cell count,[13]; [22],732
Cc1ncc(OC[C@@]2(c3cccc(F)c3)C[C@H]2C(=O)Nc2ccc(F)cn2)c(C)n1,outcome,[6],inactive
same,outcome,[8],inactive
same,outcome,[9],inactive
same,outcome,[11],inactive
same,outcome,[12],inactive
c1ccc2c(CN3CCNCC3)cccc2c1,outcome,[6],inactive
same,outcome,[16],inactive
same,outcome,[8],inactive
same,outcome,[9],inactive
same,outcome,[10],inactive
same,outcome,[11],inactive
C[C@]12CC[C@H]3[C@@H](CC[C@@]45O[C@@H]4C(O)=C(C#N)C[C@]35C)[C@@H]1CC[C@@H]2O,AC50,[6],29.5 µM (active)
same,outcome,[16],inactive
same,AC50,[8],20.9 µM (active)
same,AC50,[9],20.9 µM (active)
same,outcome,[10],inactive
same,outcome,[12],inactive
same,remaining NAD,[18],10 nM (inactive)
O=S(=O)(F)Cc1ccccc1,outcome,[6],inactive
same,outcome,[16],inactive
same,outcome,[7],inactive
same,outcome,[8],inactive
same,outcome,[9],inactive
same,outcome,[10],inactive
same,outcome,[11],inactive
same,outcome,[12],inactive
same,fold change,[13]; [25],0.924 (inactive)
same,fold change,[13]; [20],0.551
same,cell count,[13]; [21],9940
same,cell count,[13]; [22],10800
same,z-score,[14]; [23],-0.358 (inactive)
same,z-score,[14]; [24],0.553
CC(N[C@H]1C[C@@H]1c1ccccc1)c1ccc2c(c1)OCCO2 (some centres undefined),outcome,[6],inactive
same,outcome,[16],inactive
same,outcome,[8],inactive
same,outcome,[9],inactive
same,outcome,[11],inactive
same,outcome,[12],inactive
CC1=C2C[C@H]3[C@@H](CC=C4C[C@@H](O)CC[C@@]43C)[C@@H]2CC[C@]12O[C@@H]1C[C@H](C)CN[C@H]1[C@H]2C,outcome,[6],inactive
same,outcome,[16],inactive
same,outcome,[7],inactive
same,outcome,[8],inactive
same,outcome,[9],inactive
same,outcome,[10],inactive
same,outcome,[11],inactive
same,outcome,[12],inactive
same,fold change,[13]; stronger effect = lower value,0.912 (inactive)
same,fold change,[13]; [20],0.801
same,cell count,[13]; [21],4470
same,cell count,[13]; [22],4900
same,SSMD,[17],2.32
same,cell count,[17],7300
same,plate-normalised HSF1 focus index,[17],1.08 (inactive)
CN(C)c1cc2c(cc1Sc1nc3c(N)nccc3n1CCNCC(C)(C)C)OCO2,AC50,[6],0.59 µM (active)
same,AC50,[8],1.32 µM (active)
same,AC50,[9],0.661 µM (active)
same,AC50,[11],1.32 µM (active)
same,IC50,[12],2.95 µM (active)
CCOc1ccccc1-n1c(C(C)N2CCN(C(=O)COc3ccc(Cl)cc3)CC2)nc2ccccc2c1=O (centres undefined),AC50,[6],16.6 µM (active)
same,AC50,[9],18.6 µM (active)
same,IC50,[12],18.6 µM (active)
same,fold change,[13]; [25],0.777 (inactive)
same,fold change,[13]; [20],0.61
same,cell count,[13]; [21],5130
same,cell count,[13]; [22],6610
same,z-score,[14]; [23],1.76 (inactive)
same,z-score,[14]; [24],1.03
COc1ccc2c(c1)CN(C)CC2c1ccc(Cl)c(Cl)c1 (centres undefined),outcome,[19],inactive
O=C(CBr)N1CC([N+](=O)[O-])([N+](=O)[O-])C1,outcome,[6],inactive
same,outcome,[9],inactive
same,outcome,[12],inactive
